In all, about 5,500 compounds went through this assay and about 2,000 (36%) were called active. Another 18% or so got no clear call; they are omitted. No stated cut-off is given here; in the data, active means normalized growth mostly below about 0.91 (no sharp cut-off); inconclusive means no clear call, values can overlap the other calls; inactive means mostly above about 0.92. Some of the results follow.
Test: chemical genetic growth profiling, strain panel (AID 1159580);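 further: tested at 20 µM; growth read once vehicle control cultures reached saturation at 30 °C; 1 = growth at the plate median or of vehicle wells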
Details: S. cerevisiae deletion strains, growth OD

Measured: normalized growth

CC(=O)Oc1ccc(O)cc1
active: locus YBR021W, strain FUR4, stronger effect = lower value 0.796 | locus YGR229C, strain SMI1, stronger effect = lower value 0.572 | locus YIL066C, strain RNR3, stronger effect = lower value 0.852
inactive: locus YAL013W, strain DEP1, stronger effect = lower value 0.942 | locus YAL021C, strain ccr4, stronger effect = lower value 1.03 | locus YAL026C, strain drs2, stronger effect = lower value 0.953 | locus YAL030W, strain snc1, stronger effect = lower value 0.994 | locus YBL061C, strain skt5, stronger effect = lower value 0.977 | locus YBR009C, strain hhf1, stronger effect = lower value 0.963 | locus YBR023C, strain chs3, stronger effect = lower value 0.982 | locus YBR171W, strain sec66, stronger effect = lower value 0.974 | locus YBR229C, strain ROT2, stronger effect = lower value 1.02 | locus YBR231C, strain swc5, stronger effect = lower value 0.971 | locus YBR279W, strain paf1, stronger effect = lower value 0.986 | locus YCL011C, strain gbp2, stronger effect = lower value 0.989 | locus YCL016C, strain dcc1, stronger effect = lower value 0.999 | locus YCL029C, strain bik1, stronger effect = lower value 1.03 | locus YCL061C, strain MRC1, stronger effect = lower value 0.993 | locus YCL069W, strain vba3, stronger effect = lower value 0.987 | locus YCR088W, strain abp1, stronger effect = lower value 0.995 | locus YDL005C, strain med2, stronger effect = lower value 0.978 | locus YDL035C, strain GPR1, stronger effect = lower value 0.922 | locus YDL040C, strain nat1, stronger effect = lower value 0.994 | locus YDL074C, strain BRE1, stronger effect = lower value 1 | locus YDL101C, strain DUN1, stronger effect = lower value 1 | locus YDL134C, strain PPH21, stronger effect = lower value 0.89 | locus YDL185W, strain tfp1, stronger effect = lower value 1.03 | locus YDL192W, strain arf1, stronger effect = lower value 1.02 | locus YDR001C, strain nth1, stronger effect = lower value 0.987 | locus YDR069C, strain doa4, stronger effect = lower value 1.02 | locus YDR101C, strain arx1, stronger effect = lower value 1.02 | locus YDR137W, strain rgp1, stronger effect = lower value 0.936 | locus YDR150W, strain NUM1, stronger effect = lower value 0.999 | locus YDR159W, strain sac3, stronger effect = lower value 0.967 | locus YDR162C, strain NBP2, stronger effect = lower value 0.916 | locus YDR195W, strain ref2 0.997 | locus YDR297W, strain sur2, stronger effect = lower value 0.987 | locus YDR318W, strain mcm21, stronger effect = lower value 1 | locus YDR334W, strain swr1, stronger effect = lower value 0.986 | locus YDR335W, strain msn5, stronger effect = lower value 0.995 | locus YDR388W, stronger effect = lower value 1.02 | locus YDR392W, strain spt3, stronger effect = lower value 0.844 | locus YDR502C, strain sam2, stronger effect = lower value 1.02 | locus YEL003W, strain gim4, stronger effect = lower value 0.986 | locus YEL037C, strain rad23, stronger effect = lower value 0.987 | locus YEL061C, strain CIN8 (second series), stronger effect = lower value 0.98 | locus YEL061C, strain CIN8, stronger effect = lower value 1 | locus YER015W, strain faa2, stronger effect = lower value 0.992 | locus YER016W, strain bim1, stronger effect = lower value 1.01 | locus YER110C, stronger effect = lower value 1.04 | locus YER111C, strain swi4, stronger effect = lower value 0.969 | locus YER155C, strain BEM2 (second series), stronger effect = lower value 0.959 | locus YER155C, strain BEM2, stronger effect = lower value 1.01 | locus YER167W, strain BCK2, stronger effect = lower value 0.976 | locus YFR010W, strain ubp6, stronger effect = lower value 0.969 | locus YGL078C, strain dbp3, stronger effect = lower value 1.02 | locus YGL086W, strain mad1, stronger effect = lower value 0.984 | locus YGL167C, strain pmr1, stronger effect = lower value 0.988 | locus YGL173C, strain kem1, stronger effect = lower value 0.975 | locus YGL227W, strain vid30, stronger effect = lower value 0.983 | locus YGL240W, strain doc1, stronger effect = lower value 0.926 | locus YGL248W, strain PDE1, stronger effect = lower value 0.923 | locus YGL253W, strain hxk2, stronger effect = lower value 0.973 | locus YGR135W, strain pre9, stronger effect = lower value 0.99 | locus YGR252W, strain gcn5, stronger effect = lower value 0.87 | locus YHR013C, strain ard1, stronger effect = lower value 0.975 | locus YHR027C, strain rpn1, stronger effect = lower value 0.987 | locus YHR030C, strain SLT2, stronger effect = lower value 0.994 | locus YHR079C, strain IRE1 (second series), stronger effect = lower value 1.02 | locus YHR094C, strain hxt1, stronger effect = lower value 1.02 | locus YHR129C, strain ARP1, stronger effect = lower value 0.994 | locus YHR142W, strain chs7, stronger effect = lower value 0.996 | locus YHR200W, strain rpn10, stronger effect = lower value 1.03 | locus YIL073C, strain SPO22, stronger effect = lower value 0.89 | locus YIL125W, strain kgd1, stronger effect = lower value 1.02 | locus YIR030C, strain dcg1, stronger effect = lower value 1.04 | locus YJL092W, strain hpr5, stronger effect = lower value 0.983 | locus YJL095W, strain BCK1 (second series), stronger effect = lower value 0.996 | locus YJL095W, strain BCK1, stronger effect = lower value 0.976 | locus YJL115W, strain asf1, stronger effect = lower value 0.988 | locus YJL129C, strain trk1, stronger effect = lower value 1.01 | locus YJL134W, strain LCB3, stronger effect = lower value 1.03 | locus YJL154C, strain vps35, stronger effect = lower value 0.985 | locus YJL164C, strain tpk1, stronger effect = lower value 0.975 | locus YJL166W, strain qcr8, stronger effect = lower value 0.978 | locus YJL168C, strain set2, stronger effect = lower value 1.02 | locus YJL187C, strain SWE1 (second series), stronger effect = lower value 0.997
